# Data published in PubChem BioAssay AID868 (SRMLSC, 2007).
# The whole screen tested about 190,000 compounds, of which about 3,500 (1.8%) were called active. The sample as a whole holds a higher share of actives than the screen did. Values without a mark were called inactive.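 How the source made its calls: active means inhibition above a set limit, 3 SD over mean compound inhibition (cut at about 8.4% in these data); inactive means the rest.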
# Experiment: RAM signaling blockers in budding yeast – dse1pr::URA3 reporter, 5-FOA selection, primary screen (AID 868);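 further: 0% = DMSO-only wells with no growth and 100% = 10 µM 1-NA-PP1 full growth; inhibition rescues growth on 5-FOA so higher OD means more RAM inhibition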
# Details: S. cerevisiae dse1pr::URA3 reporter, 5-FOA growth OD615, 2 d; at 50 µM; stronger effect = higher value; analog-sensitive cbk1-as2 kinase mutant strain
row,SMILES,inhibition
1,O=C(NCc1ccco1)c1nc(-c2ccccc2)n(-c2ccccc2)n1,0.66%
2,Cc1ccccc1C(=O)OC1OC(=O)C(Cl)=C1Nc1ccccc1 (stereo not drawn),6.67%
3,Cc1cccc(OCCNC(=O)CSc2ccc(C(F)(F)F)cc2[N+](=O)[O-])c1,3.14%
4,NC(=O)COc1ccc(NC(=O)c2ccccc2-c2ccccc2)cc1,0.63%
5,CCC1(C)Cc2c(sc3nc(SC)nc(N)c23)CO1 (stereo not drawn),1.97%
6,O=c1oc(/C=C/c2ccccc2)nc2ccccc12,1.38%
7,O=C(Cc1cccc2ccccc12)Nc1ccc2oc(-c3ccccc3)nc2c1,1.7%
8,C=CCOC(=O)C1=C[C@@H](c2ccccc2)C[C@@H](OCc2ccc(CO)cc2)O1,1.5%
9,CCOC(=O)c1cnc(-n2nc(C)cc2C)nc1-n1nc(C)cc1C,1.58%
10,COc1ccc(OCC(=O)Nc2ccc(N3CCC(C)CC3)cc2)cc1,-0.73%
11,CCOC(=O)c1cnc(-c2ccccc2)nc1Oc1ccc(C)cc1,6.51%
12,CCN(CC(=O)NC(=O)NCc1ccccc1)Cc1nc2ccccc2c(=O)[nH]1,0.8%
13,Cc1cc(C)cc(NC(=O)CSCc2cnn(-c3ccccc3)c2-n2cccc2)c1,13.3% (active)
14,O=C(CSc1nnc2scc(-c3ccc(F)cc3)n12)NCc1ccco1,9.95% (active)
15,O=C(NCCc1ccc(F)cc1)c1n[nH]c2ccccc12,-0.97%
16,CN(C)S(=O)(=O)c1cccc(NC(=O)COC(=O)/C=C/c2cccs2)c1,0.87%
17,O=C(CC1C(=O)NCCN1Cc1ccc(-c2ccccc2)cc1)NCc1ccncc1 (stereo not drawn),-0.27%
18,COc1ccc(-c2nnc(SCc3cccnc3)o2)cc1,0.36%
19,Cc1cccc(CN2CCN(Cc3cnn(-c4ccccc4F)c3)CC2CCO)n1 (stereo not drawn),-0.13%
20,CCOC(=O)NN1C(=O)c2ccccc2NC1c1ccccc1O (stereo not drawn),-0.54%
21,Cc1ccc(NC(=O)CN(C)CC(=O)Nc2cccc(F)c2)cc1[N+](=O)[O-],1.7%
22,COc1cccc2cc(/C(C)=N/NC(=O)c3ccco3)oc12,1.11%
23,COc1ccccc1Nc1ncnc2c1oc1ccccc12,5%
24,Cc1ccc(S(=O)(=O)Nc2nc(C)cc(-n3nc(C)cc3C)n2)cc1,2.7%

row,SMILES,inhibition
1,CN(C)S(=O)(=O)c1ccc(NC(=O)N2CCOCC2)cc1,0.13%
2,O=C(CN1CCN(Cc2ccc(F)cc2Cl)C1=O)NCc1cccs1,0.13%
3,CCC[C@@H]1C[C@@]1(CCC)[C@@H](NC(=O)c1ccccc1)c1ccc(C(=O)OC)cc1,9.65% (active)
4,CCN(CC)S(=O)(=O)c1ccc(N(C)Cc2ccc(C(F)(F)F)cc2)nc1,11.1% (active)
5,O=C1c2ccccc2C(=O)N1CCCc1nc(-c2ccccc2)no1,3.93%
6,O=C(c1ccc(Cl)cc1)c1cnc(Nc2ccccc2)s1,3.49%
7,O=C(c1ccc(F)cc1)c1cn(Cc2ccc(F)cc2)c2cc3c(cc2c1=O)OCCO3,9.62% (active)
8,N#Cc1c(-c2ccc(F)cc2)nc(-c2ccccc2)[nH]c1=O,1.19%
9,Cc1onc(C(=O)NN)c1C(=O)N1CCN(C(c2ccccc2)c2ccccc2)CC1,0.14%
10,O=C(Nc1ccc(N2CCN(C(=O)c3cccs3)CC2)cc1)c1cccnc1Cl,0.88%
11,CCOc1ccc(CN(Cc2ccco2)C(c2cccs2)c2nnnn2C(C)(C)C)cc1 (stereo not drawn),15.1% (active)
12,O=[N+]([O-])c1cccc(Nc2c3ccccc3nc3ccccc23)c1,0.27%
13,Cc1cc(C(=O)N/N=C/c2ccccc2[N+](=O)[O-])c(C)o1,1.55%
14,O=C(COC(=O)c1n[nH]c2ccccc12)NCc1ccccc1,8.45% (active)
15,O=C(COC(=O)c1cc2c(s1)CCCC2)NCc1ccccc1Cl,4.18%
16,CCOC(=O)C/C(C)=N\Nc1ccc([N+](=O)[O-])cc1[N+](=O)[O-],0%
17,CCN(CC)S(=O)(=O)c1ccc(N(C)Cc2cccc(OC)c2OC)nc1,2.24%
18,Cc1c(C=O)n(C)n(-c2ccccc2)c1=O,2.38%
19,COCCNC(=O)C(OC(=O)c1cccs1)c1ccc(F)cc1 (stereo not drawn),0.51%
20,CCC(C(=O)OCC(=O)Nc1c(Cl)cc(Cl)cc1Cl)c1ccccc1 (stereo not drawn),12.2% (active)
21,Cc1sc2nc(CSCC(=O)Nc3c(Cl)cccc3Cl)[nH]c(=O)c2c1C,4.58%
22,CCc1c(C)sc(NC(=O)c2ccc(Br)o2)c1C(=O)OC,9.13% (active)
23,COc1ccc(CCNc2nc(-c3cccc(NC(C)=O)c3)cs2)cc1OC,-0.26%
24,N#Cc1ccc(C(=O)Nc2nc(-c3cccs3)c(C(=O)C(F)(F)F)s2)cc1,3.01%

row,SMILES,inhibition
1,CCN(C(=O)COC(=O)/C=C/c1nc2ccccc2s1)C1CCS(=O)(=O)C1 (stereo not drawn),2.32%
2,O=C(CN1C(=O)NC2(CCCCCC2)C1=O)NC1CC1,-0.87%
3,O=C(Nn1cnc2ccccc2c1=O)c1ccccc1,1.22%
4,Cc1cc([N+](=O)[O-])ccc1NC(=O)c1ccc(NC(=O)C(C)C)cc1,0%
5,CCOC(=O)Cc1csc(SCC(=O)NC(C)C23CC4CC(CC(C4)C2)C3)n1 (stereo not drawn),0.91%
6,CCC(C)(C)NC(=O)CN(C(=O)CCC(=O)Nc1cc(C)ccn1)c1ccc2c(c1)OCCO2,1.5%
7,CCNC(=O)CSc1nc(-c2ccccc2)cs1,0.79%
8,Cc1cccc(Oc2c([N+](=O)[O-])c(=O)n(C)c3ccccc23)c1,2.19%
9,Cc1ccc(C(=O)N/C(=C/c2cccs2)C(=O)NCC2CCCO2)cc1 (stereo not drawn),0.13%
10,Cc1nn(C)c(C(=O)NNC(=S)NC2CCCCC2)c1Cl,0.28%
11,Cc1cccc(/C(N)=N/OC(=O)c2ccccc2Cl)c1,-0.84%
12,COCCN(C(=O)C(C)C)c1nnc(-c2ccc(C(C)(C)C)cc2)s1,19.7% (active)
13,O=C(CN1CCN(c2nc(-c3ccccc3)cs2)CC1)NCc1ccc2c(c1)OCO2,0.34%
14,Cc1ccc(N2C(=O)C3CC3C2=O)cc1 (stereo not drawn),0%
15,COc1ccc(-n2cnnc2SCC(=O)Nc2cccc([N+](=O)[O-])c2)cc1,1.48%
16,CCN=C1S/C(=C\c2cc(Br)ccc2OCC(=O)OCC)C(=O)N1CC,11.5% (active)
17,O=C(Nc1ccc2c(c1)CCC2)c1ccc(Br)s1,1.86%
18,CCc1cccc2c(=O)c(C(=O)NCCCOC)c[nH]c12,3.16%
19,COC(=O)CCSc1nccn1Cc1ccccc1,3.09%
20,CCCC(=O)OCC(=O)Nc1cc(Cl)ccc1[N+](=O)[O-],0.82%
21,Cn1c(=NC(=O)c2ccc3c(c2)OCCO3)sc2cc(S(C)(=O)=O)ccc21,3.99%
22,COc1ccc([N+](=O)[O-])cc1NC(=O)CC1SC(=Nc2cccc(C)c2C)N(/N=C(\C)c2ccc(C)cc2)C1=O (stereo not drawn),9.07% (active)
23,Cc1cccc(-n2c(SCC(=O)Nc3cccc(S(=O)(=O)NC4=NCCCCC4)c3)nc3ccccc3c2=O)c1C,11.7% (active)
24,CC(C)=C1C2CCC1C1C(=O)N(NC(=O)c3ccco3)C(=O)C21 (stereo not drawn),-1.09%

row,SMILES,inhibition
1,CC1CCN(C(=S)c2cccc(O)c2)CC1,0.5%
2,Cc1cc(C)nc(NS(=O)(=O)c2ccc(N/C=C\C(=O)c3cccs3)cc2)n1,3.54%
3,N/C(=N\OC(=O)Cc1ccc([N+](=O)[O-])cc1)c1ccccn1,1.23%
4,Cc1ccc(S(=O)(=O)NC(C(=O)N2CCOCCOCCOCCOCC2)c2ccccc2)cc1 (stereo not drawn),2%
5,CC(C)Oc1ccc(CCc2n[nH]c(=S)n2Cc2ccccc2)cc1,6.59%
6,COC(=O)C1=C(C)N(C)C(=S)NC1c1cc(OC)ccc1OC (stereo not drawn),0.25%
7,CCOC(=O)/C(N=Nc1cc(C(=O)O)cc(C(=O)O)c1)=C(\O)CCl,0%
8,Cc1noc(NS(=O)(=O)c2ccc(N/C=C/C(=O)c3ccccc3)cc2)c1C,11.4% (active)
9,COc1ccc(O[C@H]2C=C[C@@H](c3ccccc3)O[C@@H]2CO/N=C/C[C@@H]2C=C[C@H](OC(C)=O)[C@@H](COC(C)=O)O2)cc1,13.9% (active)
10,COCCN(CC(=O)Nc1ccccc1C)S(=O)(=O)c1ccc(S(=O)(=O)N2CCCC2)cc1,9.62% (active)
11,Cc1ccc(-n2c(SCC(=O)N/N=C/C=C/c3ccccc3[N+](=O)[O-])nc3ccccc3c2=O)cc1,10.3% (active)
12,COc1c(C)cc(C(=O)C2CCCN(S(=O)(=O)c3c(C)noc3C)C2)cc1C (stereo not drawn),5.32%
13,COc1ccc2c(CC(=O)OCC(=O)Nc3ccccc3[N+](=O)[O-])coc2c1,10% (active)
14,O=C(CCC(=O)OCc1ccc(Cl)cc1)Nc1ccccc1,-0.63%
15,COc1cc(OC)cc(-c2nc3nc(C)c(CCC(=O)NCc4ccco4)c(C)n3n2)c1,5.8%
16,CCOC(=O)CN(C)Cc1c[nH]c2ccccc12,4.1%
17,COc1ccc(OCc2cccc(C(=O)N3CCCC3)c2)cc1,-0.11%
18,O=[N+]([O-])c1cc(S(=O)(=O)CCCN2CCOCC2)ccc1F,-0.13%
19,CC(C)(C)C(=O)N(Cc1ccccc1)c1ccccn1,-0.12%
20,Fc1ccc(-n2c(Cc3ccccc3)nnc2SCc2nc(-c3ccc(Cl)cc3)no2)cc1,14.2% (active)
21,CC1CCN(C(=S)c2cccc([N+](=O)[O-])c2)CC1,-0.74%
